# The list is not random: actives were taken first. Their share in the collection is about 4.1%.
# DAX1 inh-1 – DAX1 (NR0B1) inhibitors, primary screen, cell-based, HEK293, Gal4-DAX1, luciferase luminescence; AID 504766, 2011; inhibition, % at 6.75 µM; hit rate 0.99% among 340,000; HEK293 Gal4-DAX1 luciferase reporter;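 active means inhibition above the mean over all tested compounds plus 3 SD, cut at about 4.2% in these data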;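 further: inhibition shows as a rise in luminescence from relieved DAX1 repression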
# hcDAF-12 act – H. contortus DAF-12 nuclear receptor activators, primary screen, cell-based, luminescence, HEK293, lit1-tk-luc reporter; AID 652067, 2013; HEK293 hcDAF-12 lit1-tk-luc reporter; 0% DMSO, 100% Δ7-dafachronic acid; hit rate 1.4% among 370,000; activation, % at 6.8 µM;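 active means activation above the mean of all tested compounds plus 3 SD, cut at about 5.5% in these data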
# DAX1 inh-2 – DAX1 (NR0B1) inhibitors on StAR promoter, primary screen, cell-based, luminescence, SF-1 (NR5A1), full-length DAX-1; inhibition, % at 6.8 µM; hit rate 1.1% among 370,000; HEK293T StAR-luciferase reporter, SF-1/DAX-1 repression relief; AID 652010, 2013;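 active means inhibition above the mean over all tested compounds plus 3 SD, cut at about 3.6% in these data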;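 further: higher inhibition means more luminescence from relief of DAX-1 repression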
# ssDAF12 agonist – S. stercoralis DAF-12 nuclear receptor activators, primary screen, cell-based, luminescence, HEK293, GRIP1 co-expression, lit1-tk-luc. hit rate 1% among 370,000. activation, % at 6.8 µM. Nuclear hormone receptor DAF-12 (Strongyloides stercoralis). HEK293 ssDAF-12/GRIP1 lit1-tk-luc reporter; % of 3 µM dafachronic acid response;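 active means activation above the mean over all tested compounds plus 3 SD, cut at about 0.9% in these data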
# hgDAF12 agonist – H. glycines DAF-12 receptor agonists, primary screen, cell-based, luminescence, HEK293, GAL4 fusion, UAS-luciferase; Nuclear hormone receptor DAF-12 (Heterodera glycines), GAL4 fusion; HEK293 GAL4-hgDAF12 UAS-luciferase reporter, agonist luminescence; normalized to butyrate control; activation, % at 6.8 µM; hit rate 1.8% among 370,000; AID 687014, 2013;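 active means activation above a cutoff set at the mean of all screened compounds plus 3 SD, cut at about 10% in these data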
# LXR ag – LXR agonists, Gal4 luciferase reporter, confirmation, counter-screen for hcDAF-12 agonist project, cell-based, luminescence, HEK293, H. contortus campaign; shares compounds with hcDAF-12 act; HEK293 Gal4-LXR tk-luc reporter, 24 h; normalized: DMSO 0%, positive control 100%; activation, % at 6.8 µM; 3,400 tested, under 10 active; AID 743027, 2013;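 active means mean percent activation of the reporter above a cutoff set as the average over tested compounds plus their standard deviation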
# Target sequence (P55055 whole entry, looked up, the tested form may be a part): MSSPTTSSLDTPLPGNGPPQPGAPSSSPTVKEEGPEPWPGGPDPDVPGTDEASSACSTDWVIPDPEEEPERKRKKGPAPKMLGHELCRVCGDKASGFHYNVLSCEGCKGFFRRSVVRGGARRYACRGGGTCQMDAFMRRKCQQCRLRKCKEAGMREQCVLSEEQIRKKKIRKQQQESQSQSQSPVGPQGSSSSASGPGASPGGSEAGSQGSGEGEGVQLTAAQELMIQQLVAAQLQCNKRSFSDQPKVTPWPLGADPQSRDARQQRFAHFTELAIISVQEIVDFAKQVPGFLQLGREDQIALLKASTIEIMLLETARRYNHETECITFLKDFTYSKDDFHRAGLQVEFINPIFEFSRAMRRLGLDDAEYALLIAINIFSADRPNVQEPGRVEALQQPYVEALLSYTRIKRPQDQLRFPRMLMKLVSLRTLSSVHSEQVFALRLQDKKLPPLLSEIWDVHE
# hcDAF12 ag – H. contortus DAF-12 receptor agonists, confirmation, cell-based, luminescence, HEK293, lit1-tk-luc, triplicate; shares compounds with hcDAF-12 act; HEK293 hcDAF-12 lit1-tk-luc reporter; % of Δ7-dafachronic acid response; hit rate 61% among 3,400; activation, % at 6.8 µM; AID 743032, 2013;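 active means mean activation across triplicate tests above the threshold derived from the earlier primary screen, cut at about 5.5% in these data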
# hgDAF12 ag – H. glycines DAF-12 receptor agonists, confirmation, cell-based, luminescence, HEK293, GAL4-LBD fusion | shares compounds with hgDAF12 agonist | HEK293 GAL4-hgDAF12 luciferase reporter, agonist mode; percent of butyrate response | activation, % at 6.8 µM | hit rate 80% among 3,300 | AID 743050, 2013;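 active means mean activation over triplicate wells above the hit cutoff derived from the earlier primary screen, cut at about 11% in these data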
# LXRb DAF12 ctr – LXR agonists, Gal4 luciferase reporter, confirmation, counter-screen for hgDAF-12 agonist project, cell-based, luminescence, HEK293, H. glycines campaign; shares compounds with hgDAF12 agonist; activation, % at 6.8 µM; 24 h; 3,300 tested, under 10 active; AID 743051, 2013;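 active means mean activation of the triplicate above a set limit carried over from the primary screen, none filed active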
# A number is an active result; 0 = inactive; - = no result shown.
SMILES,DAX1 inh-1,hcDAF-12 act,DAX1 inh-2,ssDAF12 agonist,hgDAF12 agonist,LXR ag,hcDAF12 ag,hgDAF12 ag,LXRb DAF12 ctr
COC(=O)C1=C(C)N(Cc2ccccc2C(F)(F)F)C(=NCc2cc(OC)c(OC)c(OC)c2)NC1c1ccccc1 (stereo not given),-,0,0,0,0,-,-,-,-
N/C(=N\OC(=O)c1cccc2ccccc12)c1ccccn1,0,15,0,3.5,14,0,14,11,0
Cc1cc(C(=O)Nc2ccc3ccccc3c2)oc1C,0,7.3,0,0,19,0,6.9,19,0
O=C(Nc1ccc2cn[nH]c2c1)c1ccccc1F,0,7.8,3.9,0,14,0,0,16,0
O=C(NC1CCCCCC1)c1cccc(N2CCCC2=O)c1,0,7.8,0,0,13,0,10,13,0
CCOC(=O)[C@@]12CCCC=C1N(CCc1ccc(Cl)cc1)C(=O)[C@H]2CC(=O)NCc1cccc2ccccc12,-,0,0,0,0,-,-,-,-
COc1ccc(N2C(=O)C3CCCN3C2c2cccc(C)c2)cc1 (stereo not given),0,0,0,0,0,-,-,-,-
CC(C)CN1C(=O)[C@]2(CC(=O)N(C)C2c2ccccc2)c2cc(-n3cc(CCc4ccccc4)nn3)ccc21 (stereo not given in full),-,0,0,0,0,-,-,-,-
COc1ccc(NC(=O)Nc2ccc(F)c(Cl)c2)cc1,0,0,0,0,17,-,-,0,0
Cc1ccc(CSc2ccc(-c3cccs3)nn2)cc1,0,0,0,0,0,-,-,-,-
Cc1ccc(-c2nc3nc4ccccc4nc3n2Cc2ccco2)cc1,0,11,5.1,1.4,16,0,8.8,14,0
CCOC(=O)c1c(NC(=O)CSc2nc3ccccc3s2)sc(C(C)=O)c1C,0,0,0,0,0,-,-,-,-
CC(C)N1CCCCC(NC(=O)c2ccc(Cl)cc2Cl)C1=O (stereo not given),-,0,0,0,0,-,-,-,-
O=C(NC1CCCCN(Cc2cccc(C(F)(F)F)c2)C1=O)c1cccc(F)c1 (stereo not given),-,0,0,0,0,-,-,-,-
O=C(NC(=S)Nc1cnc2ccccc2c1)c1ccccc1,5.9,7.4,4.2,1.9,21,0,6.6,13,0
Clc1ccc(-c2nc3nc4ccccc4nc3n2Cc2ccco2)cc1,0,8.4,0,1.1,14,0,5.8,0,0
CCc1cccc(NC(=O)c2cnn(-c3ccccc3)c2C)c1,0,7.9,0,0,19,0,0,16,0
CCN(CC)CCCC(C)Nc1nccc2cccc(Cl)c12 (stereo not given),0,0,0,0,0,-,-,-,-
c1ccc(-c2ccc(-c3ccccc3)[nH]2)cc1,0,6.8,0,0,19,0,0,15,0
Brc1ccccc1/C=N/Nc1ccc2ccccc2n1,0,11,0,2.5,25,0,13,22,0
CN(C)c1ccc(N=Nc2ccc(C(=O)O)cc2)cc1,0,0,0,0,0,-,-,-,-
CCN1CCN(CCCNC(=O)c2cc3c(=O)oc4ccc(C)cc4c3s2)CC1,0,0,0,0,0,-,-,-,-
CCOC(=O)[C@@]12CCCC=C1N(CCc1ccc(Cl)cc1)C(=O)[C@H]2CC(=O)NCc1cccs1,-,0,0,0,0,-,-,-,-
O=C1C2C3C=CC(C3=C3CCCCC3)C2C(=O)N1c1ccccc1 (stereo not given),0,0,0,0,0,-,-,-,-
CC(C)(C)n1ncc2c(=O)n(CC(=O)Nc3ccc(Cl)cc3)cnc21,0,0,0,0,0,-,-,-,-
SMILES,DAX1 inh-1,hcDAF-12 act,DAX1 inh-2,ssDAF12 agonist,hgDAF12 agonist,LXR ag,hcDAF12 ag,hgDAF12 ag,LXRb DAF12 ctr
Cc1nc2nc(-c3ccc(F)cc3)cn2nc1C,0,7.1,0,0,14,0,0,12,0
O=C(NC1CCCCCC1)c1cc2ccccc2oc1=O,0,7.5,4.0,0.9,13,0,0,16,0
COC(=O)[C@]12C[C@H](CC(=O)N3CCOCC3)C(=O)N(CCc3ccc(OC)c(OC)c3)C1=C[C@H](C(C)(C)C)O[C@@H]2C,-,0,0,0,0,-,-,-,-
COc1ccccc1C(=O)N/N=C(\C)CC(=O)Nc1ccccc1NC(C)=O,0,0,0,0,0,-,-,-,-
O=c1c2ccccc2cnn1-c1ccc2ccccc2c1,0,13,0,1.4,18,0,6.6,17,0
Cc1ccnc(NC(=O)Nc2ccc(F)cc2)c1,0,0,0,0,14,-,-,19,0
Cn1c(NC(=O)CCc2ccccc2)cc(=O)n(C)c1=O,0,9.4,4.1,1.6,14,0,7.5,13,0
Cc1ccc(-c2onc3ccc(C(=O)/C=C/N(C)C)cc23)cc1,0,0,0,0,0,-,-,-,-
CCc1ccc(C2CC(c3ccco3)=NN2S(C)(=O)=O)cc1 (stereo not given),0,9.2,0,1.3,18,0,8.9,18,0
Cn1c(NCc2c[nH]c3ccccc23)nc2ccccc21,0,16,0,1.7,16,0,15,25,0
CCOc1ccc(-c2ccc(SCC(=O)Nc3nnc(C)s3)nn2)cc1,0,0,4.3,0,13.3,-,-,16.6,0
O=C(N/N=C/c1ccc(Cl)cc1)c1n[nH]c2c1CCCC2,0,0,0,0,0,-,-,-,-
N=c1n(N)c2ccccc2n1CC(=O)c1ccc(Br)cc1,0,8.1,0,0,15,0,0,14,0
Cc1ccnc(NC(=O)c2cc3cc(F)ccc3s2)c1,0,9.9,0,2.4,22,0,8.4,19,0
CC(=O)N1N=C(c2ccncc2)OC12CCCC2,0,0,0,0,0,-,-,-,-
Cc1ccc(NC(=S)N2CCCC(c3nc4ccccc4[nH]3)C2)cc1 (stereo not given),0,0,0,0,0,-,-,-,-
N/C(=N\OC(=O)c1ccccc1Cl)c1cccnc1,0,9.7,0,1.9,15,0,6.4,14,0
